Cycloheximide cs: counter-screen hit for Shiga toxin inhibitors, cycloheximide; cell reporter, cycloheximide protein synthesis inhibition counterscreen; max response, %; 300,000 compounds, 12% hits; in the data active = max response mostly above about 13%, no sharp cut-off; inactive = mostly below about 14%; also: read at 38.3 µM for the half of the compounds with a filed dose; 0% is about no effect
Pf growth 96h: P. falciparum growth inhibition at 96 hour, primary screen for plastid delayed-death inhibitors; AID 504834; 320,000 compounds, 6.9% hits; Potency, µM (highest dose often 28.7 µM), for the others: at the top dose activity change, negative = inhibition, most hits filed as inhibitors; P. falciparum luciferase reporter growth, 96 h; also: potency is read from the fitted curve at half-maximal effect; % is scaled to controls: 0 for no effect and ±100 for the full control effect
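Parasite growth measured via integrated firefly luciferase reporter in P. falciparum. Infected erythrocytes at 2% hematocrit, 0.05% parasitemia final were treated 96 hours at 37 C under 5% CO2, and luminescence was read.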
Shiga toxin inh: inhibitors of Shiga toxin in Vero cells | Vero cells, Shiga toxin protein synthesis inhibition reporter | 290,000 compounds, 9.2% hits | inhibition, % at 38.7 µM; in the data active = inhibition mostly above about 28%, no sharp cut-off; inactive = mostly below about 43%; also: 0% is about no effect
LmPK inhibitor: inhibitors of Leishmania mexicana pyruvate kinase | Q27686 | purified LmPK, Kinase-Glo ATP luminescence, 1 h | Potency, µM (top dose mostly 57.5 µM), for the others: at the highest dose activity change, negative = inhibition, usual class: inhibitors | 290,000 compounds, 0.37% hits; also: potency is read from the fitted curve at half-maximal effect; % is scaled to controls: 0 for no effect and ±100 for the full control effect
Target sequence (Q27686 whole entry, looked up): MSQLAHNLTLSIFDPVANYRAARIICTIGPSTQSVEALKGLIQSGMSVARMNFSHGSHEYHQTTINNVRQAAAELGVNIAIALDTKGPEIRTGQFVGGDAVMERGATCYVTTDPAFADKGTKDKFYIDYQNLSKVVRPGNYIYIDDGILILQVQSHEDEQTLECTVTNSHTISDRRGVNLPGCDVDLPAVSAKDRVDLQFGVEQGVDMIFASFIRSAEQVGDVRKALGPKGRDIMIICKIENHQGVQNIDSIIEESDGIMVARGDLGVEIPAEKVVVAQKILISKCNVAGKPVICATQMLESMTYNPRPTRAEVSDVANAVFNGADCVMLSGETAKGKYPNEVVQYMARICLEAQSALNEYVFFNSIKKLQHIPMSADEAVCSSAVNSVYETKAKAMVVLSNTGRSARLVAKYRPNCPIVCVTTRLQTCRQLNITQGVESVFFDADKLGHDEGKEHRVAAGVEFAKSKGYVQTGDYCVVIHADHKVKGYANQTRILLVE
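Kinase-Glo luminescence read after 1 h RT reaction of 0.1 nM LmPK with 0.5 mM PEP and 0.1 mM ADP. Activity scaled between uninhibited and enzyme-free controls.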
Pf growth 48h: P. falciparum growth inhibition at 48 hours (one generation); 310,000 compounds, 5.9% hits; Potency, µM (doses to about 28.7 µM), without a hit: top-dose activity change, negative = inhibition, hits mostly inhibitors; P. falciparum luciferase growth in erythrocytes, 48 h; also: potency is read from the fitted curve at half-maximal effect; % is scaled to controls: 0 for no effect and ±100 for the full control effect
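In quantitative HTS format, infected erythrocytes bearing luciferase-reporter parasites were treated for a single generation at 37 C. Luminescence after adding detection reagent served as the growth measure.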
* marks the source's active call; other numbers are inactive results; i = inactive; ? = inconclusive; . = no result given; [ ] = another dose, or the depositor's remark. An excerpt weighted towards active compounds, which were near 22% of everything screened. Unless noted, calls follow the shape of the dose curve; as a rule, active = well fitted inhibition curve with a large enough effect; inconclusive = small, poorly fitted or top-dose-only effect, or another doubt; inactive = no such curve, though single readings can be large or run the other way.

SMILES	Cycloheximide cs	Pf growth 96h	Shiga toxin inh	LmPK inhibitor	Pf growth 48h
O=C(N/N=C/c1ccc([N+](=O)[O-])o1)c1ccc2c(c1)OCO2	8.8	?	8.8	0.9%	?
Cc1ccc(-c2nnc(N3CCCCC3)c3ccccc23)cc1S(=O)(=O)NCC1CCCO1 (centres undefined)	0.6	.	-27.0	4.8%	4.65µM*
C1CCC(NC2=NCCC2)CC1	-2.7	-6.4%	-3.4	-0.1%	-2.2%
CCOC(=O)c1c(C)c(C)n(Cc2ccc(OC)c(OC)c2)c1C	-4.9	?	-5.0	7.7%	8.28µM*
O=C(COC(=O)Cc1c[nH]c2ccccc12)Nc1c(Cl)cccc1C(F)(F)F	.	4.0%	.	.	?
O=C(CSCC(=O)Nc1nc(-c2ccc3c(c2)OCO3)cs1)Nc1nccs1	-1.5	-30.3%	5.9	1.0%	?
CCC(C)[C@H](NC(=O)C1CC(=O)N(c2ccc3c(c2)OCCO3)C1)C(=O)N1CCCCC1 (some centres undefined)	12.4	35.6%	2.4	-2.4%	21.0%
O=C(c1ccco1)N1N=C(c2ccc(Cl)cc2)CC1c1ccco1 (centres undefined)	1.4	-10.8%	-4.4	-2.2%	?
COc1ccc(CNc2ncnc3sccc23)cc1	-2.5	-1.8%	2.3	-3.4%	-7.4%
Cc1ccc(NS(=O)(=O)c2ccc3c(c2)NC(=O)CCS3)c(Cl)c1	-0.8	?	-2.8	9.5%	4.65µM*
CN(CCC1CCOCC1)C(=O)CC1C(=O)NCCN1C/C=C/c1ccccc1 (centres undefined)	-2.9	40.1%	12.0	3.0%	-2.1%
Cc1cccc(C(=O)NNC2=C(C(=O)C(F)(F)F)CCC2)c1O	15.3	.	16.8	8.6%	-7.3%
COc1ccc(S(=O)(=O)N2CCc3ccccc32)cc1C(=O)Nc1cccnc1	-3.1	2.94µM*	-2.2	-2.7%	?
Cc1ccc2cc(C(c3nnnn3C3CCCC3)N3CCN(c4ccc(F)cc4)CC3)c(=O)[nH]c2c1 (centres undefined)	1.3	-7.3%	11.6	0.4%	5.86µM*
O=C(Nc1nccs1)C1CC2CCC1C2 (centres undefined)	5.4	-16.9%	33.2	0.1%	-40.8%
CCn1cc(C(=O)NCCc2ccc(Cl)cc2)c(=O)c2cc(S(=O)(=O)N(C)C)ccc21	2.4	?	-2.9	-3.0%	?
O=C(O)c1ccccc1-c1ccccc1C(=O)NCc1cccc(C(F)(F)F)c1	-2.6	0.9%	14.6	2.4%	-20.7%
Cc1cccc(N2CCN(C(=O)c3c(C)nn(Cc4ccccc4Cl)c3C)CC2)c1C	9.8	7.38µM*	-3.1	0.9%	.
O=C(O)c1ccc(N/N=C/C=C/c2ccccc2)cc1	42.0*	130.7%	54.9*	-6.7%	209.8%
COc1ccc(CCNC(=O)CCc2cn(C)c3ccccc23)c(OC)c1OC	1.1	?	-1.8	9.5%	11.7µM*
CC(=O)Nc1cccc(C(=O)OCC(=O)c2ccccc2Cl)c1	35.1*	106.6%	124.9*	-24.1%	191.4%
CC(=O)c1ccc(NC(=O)CNC2CCCCC2)cc1	11.1	3.7%	7.8	3.2%	0.4%[0.00184 µM]
Cc1ccc(-c2cc(-c3nnc(SCC(=O)NCC(C)C)n3N)c3ccccc3n2)cc1	35.7*	-9.8%[5.75 µM]	28.7	5.2%	-17.3%
O=C1CC[C@H](C(=O)N[C@@H]2C[C@H]2c2ccccc2)N1	.	8.6%	.	.	18.2%
COC(=O)c1ccc(COc2ccc(Cl)cc2)o1	20.1*	-7.9%	74.8*	-1.1%	32.2%
SMILES	Cycloheximide cs	Pf growth 96h	Shiga toxin inh	LmPK inhibitor	Pf growth 48h
C=C(C)CSc1nc2c(c(=O)[nH]c(=O)n2C)n1Cc1ccccc1	-4.0	?	2.0	5.6%	?
CCN(C(=O)CN(C)Cc1cccc(Cl)c1Cl)c1c(N)n(Cc2ccccc2)c(=O)[nH]c1=O	-5.1	?	-14.6	-2.3%	-13.0%
[Cl][In]([Cl])[Cl]	.	6.75µM*	.	.	7.57µM*
Cc1nn(C)c(C)c1S(=O)(=O)N(CC(=O)Nc1ccccn1)c1ccc(C(C)C)cc1	-1.8	?	13.3	4.9%	3.0%
CCOC(=O)C1=C(N)n2c(s/c(=C\c3ccco3)c2=O)=C(C(=O)OC(C)C)C1c1ccco1 (centres undefined)	-2.0	?	8.7	-1.3%	2.94µM*
COC(=O)c1c(C)n(-c2ccc(C)cc2)c2ccc(O)cc12	-6.3	4.15µM*	-16.4	5.8%	.

High-throughput results deposited in PubChem by National Center for Advancing Translational Sciences (NCATS).
